Measured values published in PubChem BioAssay AID1159580 (chemical genetic matrix, 2015).
Where “and” joins values, the source holds several entries; their conditions need not be identical. Identical values can stand only once. The whole screen tested about 5,500 compounds, of which about 2,000 (36%) were called active. Not shown: some 18% with an inconclusive outcome. No stated cut-off is given here; in the data, active means normalized growth mostly below about 0.91 (no sharp cut-off); inconclusive means no clear call, values can overlap the other calls; inactive means mostly above about 0.92. The list shows a part of the results.

Assay: chemical genetic growth profiling, strain panel (AID 1159580);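 further: tested at 20 µM; growth read once vehicle control cultures reached saturation at 30 °C; 1 = growth at the plate median or of vehicle wells; lower values mean less growth of the strain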
Settings: S. cerevisiae deletion strains, growth OD

Measured: normalized growth

O=C(CCc1ccc(O)cc1)c1c(O)cc(O)cc1O[C@@H]1O[C@H](CO)[C@@H](O)[C@H](O)[C@H]1O
inactive: locus YAL021C, strain ccr4, hits give low values 1.01 | locus YAL026C, strain drs2, hits give low values 1.01 | locus YAL030W, strain snc1, hits give low values 1.01 | locus YBL061C, strain skt5, hits give low values 1.02 | locus YBR009C, strain hhf1, hits give low values 1.02 | locus YBR021W, strain FUR4, hits give low values 1.01 | locus YBR023C, strain chs3, hits give low values 1.01 | locus YBR171W, strain sec66, hits give low values 1.05 | locus YBR229C, strain ROT2, hits give low values 1.02 | locus YBR231C, strain swc5, hits give low values 1.02 | locus YBR279W, strain paf1, hits give low values 1 | locus YCL011C, strain gbp2, hits give low values 1.02 | locus YCL016C, strain dcc1, hits give low values 1.02 | locus YCL029C, strain bik1, hits give low values 0.982 | locus YCL061C, strain MRC1, hits give low values 1.02 | locus YCL069W, strain vba3, hits give low values 1.01 | locus YCR088W, strain abp1, hits give low values 1.01 | locus YDL005C, strain med2, hits give low values 1.02 | locus YDL035C, strain GPR1, hits give low values 1.04 | locus YDL040C, strain nat1, hits give low values 1.01 | locus YDL074C, strain BRE1, hits give low values 1.05 | locus YDL101C, strain DUN1, hits give low values 1.02 | locus YDL134C, strain PPH21, hits give low values 1.06 | locus YDL185W, strain tfp1, hits give low values 0.993 | locus YDL192W, strain arf1, hits give low values 0.986 | locus YDR001C, strain nth1, hits give low values 1.01 | locus YDR069C, strain doa4, hits give low values 1.03 | locus YDR101C, strain arx1, hits give low values 0.998 | locus YDR137W, strain rgp1, hits give low values 0.993 | locus YDR159W, strain sac3, hits give low values 1.03 | locus YDR162C, strain NBP2, hits give low values 1.06 | locus YDR195W, strain ref2 0.997 | locus YDR297W, strain sur2, hits give low values 1.02 | locus YDR318W, strain mcm21, hits give low values 0.986 | locus YDR334W, strain swr1, hits give low values 1.02 | locus YDR335W, strain msn5, hits give low values 1.01 | locus YDR388W, hits give low values 0.992 | locus YDR392W, strain spt3, hits give low values 1.02 | locus YDR502C, strain sam2, hits give low values 0.998 | locus YEL003W, strain gim4, hits give low values 1.01 | locus YEL037C, strain rad23, hits give low values 1.01 | locus YEL061C, strain CIN8 (second series), hits give low values 1.01 | locus YEL061C, strain CIN8, hits give low values 1.02 | locus YER015W, strain faa2, hits give low values 1.02 | locus YER016W, strain bim1, hits give low values 1.01 | locus YER110C, hits give low values 0.981 | locus YER111C, strain swi4, hits give low values 1.02 | locus YER155C, strain BEM2 (second series), hits give low values 1.02 | locus YER155C, strain BEM2, hits give low values 1 | locus YER167W, strain BCK2, hits give low values 1.02 | locus YFR010W, strain ubp6, hits give low values 1.01 | locus YGL078C, strain dbp3, hits give low values 0.985 | locus YGL086W, strain mad1, hits give low values 1.01 | locus YGL167C, strain pmr1, hits give low values 1.03 | locus YGL173C, strain kem1, hits give low values 1.02 | locus YGL227W, strain vid30, hits give low values 1.02 | locus YGL240W, strain doc1, hits give low values 1.02 | locus YGL248W, strain PDE1, hits give low values 1.03 | locus YGL253W, strain hxk2, hits give low values 1.02 | locus YGR135W, strain pre9, hits give low values 1 | locus YGR252W, strain gcn5, hits give low values 1.01 | locus YHR013C, strain ard1, hits give low values 1.03 | locus YHR027C, strain rpn1, hits give low values 1.02 | locus YHR030C, strain SLT2, hits give low values 1.02 and 0.996 | locus YHR079C, strain IRE1 (second series), hits give low values 1 | locus YHR079C, strain IRE1, hits give low values 0.972 | locus YHR094C, strain hxt1, hits give low values 0.988 | locus YHR129C, strain ARP1, hits give low values 1.03 | locus YHR142W, strain chs7, hits give low values 1.02 | locus YHR200W, strain rpn10, hits give low values 1.02 | locus YIL066C, strain RNR3, hits give low values 1.05 | locus YIL073C, strain SPO22, hits give low values 1.01 | locus YIL125W, strain kgd1, hits give low values 0.986 | locus YIR030C, strain dcg1, hits give low values 0.973 | locus YJL092W, strain hpr5, hits give low values 1.02 | locus YJL095W, strain BCK1 (second series), hits give low values 1.01 | locus YJL095W, strain BCK1, hits give low values 1.05 and 0.981 | locus YJL115W, strain asf1, hits give low values 1.01 | locus YJL129C, strain trk1, hits give low values 1.01 | locus YJL134W, strain LCB3, hits give low values 1.01 | locus YJL154C, strain vps35, hits give low values 1.01 | locus YJL164C, strain tpk1, hits give low values 1.02 | locus YJL166W, strain qcr8, hits give low values 1.02 | locus YJL168C, strain set2, hits give low values 0.983 | locus YJL187C, strain SWE1 (second series), hits give low values 1.03 | locus YJL187C, strain SWE1, hits give low values 1.04 | locus YJR043C, strain POL32, hits give low values 1.06 | locus YJR066W, strain TOR1, hits give low values 0.942
